Data reported in PubChem BioAssay (NCI).
Compounds without any hit were thinned out: in the full panel of roughly 83,000, 20% have a hit.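 Assay: single dose, 48 h. Readout: percent growth (0 = no net growth; negative = cell death). Active: <10.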 Values without a mark were called inactive. Activity calls are given as the source filed them.

system: MDA-MB-468 breast; test: NCI-60 one-dose screen, 48 h (100 = growth as untreated, 0 = no growth, -100 = all killed); conditions: 10 µM unless noted

Row | Structure (SMILES) | growth
1 | O=C1NCc2ccc3c(-c4cccc(Cl)c4)c[nH]c3c21 | 26.5%
2 | Cc1csc(NC(c2ccc(Br)cc2)c2c(C)nc3ccccn23)n1 (stereo not given) | 93.5%
3 | COc1cc(/C=C2\C(=O)Nc3ccccc32)ccc1OCc1ccc(F)cc1 | 102%
4 | CC[C@@H](C)OC(=O)c1nn(C(C)=O)c2ccccc12 | 82.4%
5 | Cc1cc(N2CCOCC2)nc(N(CCCNc2ccnc3cc(Cl)ccc23)Cc2ccc3c(c2)OCO3)n1 | -63.6% (active)
6 | CC/C(=C(/c1ccc(Cl)cc1)c1ccc(OCCN2CCOCC2)cc1)c1ccccc1 | 91%
7 | COc1ccc(-c2nc3c(N)c(CO)cnc3s2)cc1 | 57.6%
8 | C=C1C(=O)O[C@H]2[C@H]1CC/C(COC(=O)c1cc3cc(F)ccc3[nH]1)=C\CC[C@@]1(C)O[C@@H]21 | -63.2% (active)
9 | NC(N)=N/N=C/c1ccccc1 | 94.2%
10 | COc1cc2[nH]c(C(=O)c3cc(OC)c(OC)c(OC)c3)c(N)c2cc1C#CCO | 25.6%
11 | O=C(/C=C/C12c3ccccc3C(c3ccccc31)C1C(=O)N(c3ccc(Cl)cc3)C(=O)C12)c1ccccn1 (stereo not given) | -9.41% (active)
12 | COC1=CC=CC2(OC)C3(O)CCCc4cccc(c43)N3C(=O)COC132 (stereo not given) | 115%
13 | Cc1cc(=O)n2nc(-c3cn(C)c4ccc(Cl)cc34)sc2n1 | -42.5% (active)
14 | CC1CCN(CCCCCOc2ccc3oc4ccccc4c(=O)c3c2)CC1 | 41.6%
15 | [O-][n+]1ccccc1CCN(O)CCc1cccc[n+]1[O-] | 110%
16 | O=C1OCC2=C1C(c1cccc(Br)c1)c1cc3c(cc1N2CCO)OCCO3 (stereo not given) | 24.7%
17 | COc1ccc(C2C(C#N)=C(N)Oc3c2sc2c(F)cccc32)cc1 (stereo not given) | 40.6%
18 | O=C(O)c1cn(C2CC2)c2cc(N3CCN(Cc4c(O)ccc5ccccc45)CC3)c(F)cc2c1=O | 35.1%
19 | N#C/C(=C\c1ccc2ccccc2c1)C(=O)Nc1sc2c(c1C#N)CCC2 | 96.8%
20 | Cc1ccc(N2C(=O)/C(=C/C=C/c3ccco3)SC2=S)cc1 | 50.7%

Row | Structure (SMILES) | growth
21 | C=CCn1c(C)nc2cc(Nc3nc(N4CCCC4)nc4ccccc34)ccc21 | 105%
22 | COc1cc(-c2nc3ccccc3[nH]2)ccc1OCC(=O)N=Nc1c(O)[nH]c2ccccc12 | -55.4% (active)
23 | Nc1ccc2ccc(N)cc2c1 | 75.8%
24 | COc1ccc(CSc2nnc(SCC(=O)Nc3ccc(Cl)cc3)s2)cc1 | 91.1%
25 | CS(=O)(=O)c1nnc(-c2ccccc2)s1 | -8.46% (active)
26 | C=C(C)CCC(C)N1CCC(N2CCC(C(=O)NCCc3ccccc3)CC2)CC1 (stereo not given) | 48.4%
27 | COc1cc2c(c(OC)c1OC)-c1cc(I)c(O)cc1[C@@H](NC(C)=O)CC2 | -32.9% (active)
28 | Cc1cc(NC(=O)CSCC(=O)O)no1 | 114%
29 | c1ccc2[nH]c(-c3ccc(Nc4nc(N5CCCCC5)nc(N5CCOCC5)n4)cc3)nc2c1 | -3.66% (active)
30 | Fc1cc(-c2cnc3nonc3n2)c(Cl)cc1Cl | 61.8%
31 | COc1ccc(-c2nc3ccc(-c4nc5ccc(N6CCN(c7ccncc7)CC6)cc5[nH]4)cc3[nH]2)cc1OC | -46.3% (active)
32 | C=C1C(=O)O[C@H]2[C@H]1CC/C(COC(=O)/C=C\C(=O)NCc1ccc(Cn3c(=O)sn(-c4ccccc4)c3=O)cc1)=C\CC[C@@]1(C)O[C@@H]21 | 30.5%
33 | Cc1ccc2c(NCCCN(C)C)c3c(C)nn(C)c3nc2c1 | 22.1%
34 | COc1cc(-c2nc(SCCC(C)C)nc(Nc3ccc(S(N)(=O)=O)cc3)c2C#N)cc(OC)c1OC | 42.8%
35 | COc1cc(/C(=C2/O[C@@H]([C@H]3COC(C)(C)O3)[C@H]3OC(C)(C)O[C@@H]23)c2ccc3c(c2)OCO3)cc(OC)c1OC | 69.6%
36 | O=C(CC1(O)C(=O)Nc2c(Cl)ccc(Cl)c21)c1ccc(Cl)cc1Cl (stereo not given) | 103%
37 | COc1ccc2c(CCCC(c3ccccc3)c3ccccc3)c3[n+](cc2c1OC)CCc1cc2c(cc1-3)OCO2 | -73% (active)
38 | COC(=O)c1nc(-c2ccccc2)oc1S(=O)(=O)N1CCCC(C)C1 (stereo not given) | 29.2%
39 | COc1cc(C(=O)/C=C/c2ccc3nc(-c4cc(F)cc(F)c4)sc3c2)cc(OC)c1OC | 120%
40 | CNC(=O)c1cc(Oc2ccc3nc(NC(=O)Nc4ccc(CN5CCOCC5)c(C(F)(F)F)c4)sc3c2)ccn1 | -17.2% (active)
